Assay results published in PubChem BioAssay (NCATS).
Results filed as inconclusive are left out. A number with no mark means an inactive call. Calls follow the shape of the dose curve; as a rule, active = well fitted inhibition curve with a large enough effect; inconclusive = small, poorly fitted or top-dose-only effect; inactive = flat fitted curve, though single readings scatter.

Target: Calcium and integrin-binding protein 1 (Homo sapiens) (UniProt Q99828)
Assay: Primary qHTS for Identification of Calcium Integrin Binding Protein 1 (CIB1) Competitor (AID 1508620);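 also: GST tagged CIB1 binding a fluorescein labelled alphaIIb integrin peptide tracer; top concentration of the series differs between compounds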
Conditions: CIB1-GST / FITC-alphaIIb peptide fluorescence polarization; series mostly up to 114 µM; activity change, negative = inhibition: at the top concentration
Description: Assay Provider: Ulhas P. Naik, PhD Sidney Kimmel Medical College Thomas Jefferson University, Philadelphia, PA Primary function of platelets is to maintain hemostasis. At the site of vascular injury, platelets adhere to adhesive proteins such as collagen and von Willebrand factor. Adherent platelets are activated and generate soluble platelet agonists such as thrombin, ADP and thromboxane A2. Following exposure of circulating platelets to these agonists, results in platelet shape change, granule secretion and activation of platelet integrin alphaIIb-beta3. Ligand binding to activated integrin alphaIIb-beta3 triggers outside-in signaling, leading to platelet aggregation, stabilization of platelet plug, and clot retraction. Upon atherosclerotic plaque rupture also causes platelet plug formation, which underlies a number of cardiovascular diseases such as myocardial infraction and stroke. A number of anti-platelet drugs such as aspirin, clopidogrel, prasugrel, vorapaxar, and eptifibatide are currently available to prevent the thrombotic complications. However, these anti-platelet agents have several limitations including inherent variability in individual responses, developing resistance, and serious bleeding side effects. For these reasons they are not suitable for long-term protection. Based on the experiences with current anti-platelet drugs, it appears that the most useful therapeutic approach is to intersect the secondary responses such as integrin outside-in signaling or recruitment of platelets by TxA2 and secreted ADP. Compounds, which can largely preserve the primary hemostatic function of platelets but inhibit secondary response will be most desired therapeutic agents for treatment of cardiovascular disease. CIB1 is a calcium integrin binding protein, which specifically interact with the alphaIIb subunit of integrin alphaIIb-beta3. Binding of CIB1 to alphaIIb regulates the outside-in signaling in platelets, which is needed for thrombus stabilization and thrombus growth. […] Therefore, we propose that discovery of a small molecule that can prevent the association of CIB1 and alphaIIb-beta3 will be a potential anti-platelet agent that can block the thrombus formation without undue effect on hemostasis. Reference: [1] Naik MU, Nigam A, Manrai P, et al. CIB1 deficiency results in impaired thrombosis: the potential role of CIB1 in outside-in signaling through integrin alpha IIb beta 3. J Thromb Haemost.
PROTOCOL TABLES SEQUENCE No. (1, 2, 3, etc.); […] (e.g., Cells, Incubation, Reagent, etc.); VALUE and DESCRIPTION. 1; Reagent; 3 uL; Protein or buffer (4/3x) 2; Compound; 46 nL; Control inhibitor / compound library 3; Time; 15 min; Room temperature incubation 4; Reagent; 1 uL; Fluorescent labeled peptide (4x) 5; Time; 1000 rpm; Centrifuge 6; Time; 15 min; Room temperature incubation 7; Detection; Ex 480/ Em 540; ViewLux Fluorescence Read NOTES (numbers refer to sequence above) 1; Protein Mixture: C1B1-GST (final concentrations of 1 uM). […] 3; Room temperature incubation. 4; Fluorescent Labeled Peptide: FITC-aIIb (final concentration of 100 nM). Sequence of alphaIIb peptide: Acetyl-[…]-FITC (purity is 95.83%). 5; Centrifuge 1000 rpm (164 g) for 15 seconds. 6; Room temperature incubation. 7; ViewLux Fluorescent Polization Read: excitation = 480(20) / emission = 540(25) S and P; FITC Dichroic mirror.
% is scaled to controls: 0 for no effect and ±100 for the full control effect.

Sequence of Calcium and integrin-binding protein 1 (Homo sapiens) (Q99828 whole entry, looked up): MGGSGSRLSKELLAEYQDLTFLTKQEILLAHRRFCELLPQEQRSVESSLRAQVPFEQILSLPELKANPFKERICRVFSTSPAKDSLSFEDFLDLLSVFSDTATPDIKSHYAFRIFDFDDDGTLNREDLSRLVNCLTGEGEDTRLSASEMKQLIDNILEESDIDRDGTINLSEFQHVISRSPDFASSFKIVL

Structure (SMILES)	activity change, negative = inhibition
Fc1ccc(N2CCN(CCC3OCCc4ccccc43)CC2)cc1 (stereo not given)	-2.27%
C=C(C)C(=O)OC1CC(CO)CCC/C(CO)=C/C2OC(=O)C(=C)C21 (stereo not given)	-7.86% [at 57.7 µM]
CCCN1CCC=C(c2cc(-c3ccc(C)cc3)no2)C1	1.16%
NS(=O)(=O)c1ccc(N2N=C(c3ccccc3)CC2c2ccccc2)cc1 (stereo not given)	-2.35%
COC1=CC(=O)O/C1=C(/OC)[C@@H]1O[C@H]1c1ccccc1	-10.2%
C/C(=C\CCC(C)C1=CCC2(C)OC3=C(CC12)C(=O)C(O)CC3)CO (stereo not given)	0.141% [at 57.7 µM]
Cn1c(SCC(=O)N2CCC[C@H]2C(=O)Nc2ccccc2-c2ccccc2)nc2ccccc21	5.81%
C/C=C(\C)C(=O)OC1C[C@@]2(COC(C)=O)O[C@H]2/C=C\[C@@]2(C)O[C@@H]2[C@H]2OC(=O)C(COC(C)=O)=C12 (stereo not given in full)	8.92% [at 57.7 µM]
Cc1cc(C(=O)Cn2cc(C#N)ccc2=O)c(C)n1Cc1ccccc1	1.91%
C[C@H]1CC[C@@]2(OC1)O[C@H]1CC3[C@@H]4CC[C@@H]5C[C@@H](O[C@@H]6O[C@H](CO)[C@@H](O[C@@H]7O[C@@H](C)[C@H](O)[C@@H](O)[C@H]7O)[C@H](O)[C@H]6O[C@@H]6O[C@H](CO)[C@@H](O)[C@H](O)[C@H]6O)CC[C@]5(C)C4CC[C@]3(C)[C@H]1[C@@H]2C (stereo not given in full)	-6.49% [at 30.2 µM]
CC(C)C[C@@H]1NC(=O)[C@@H]2C[C@@]34C[C@@H]5[C@@]6(C)CCCC(C)(C)C6CC[C@@]5(C)N(c5ccccc53)[C@H]4N2C1=O (stereo not given in full)	-5.97% [at 57.7 µM]
C=C1C(=O)OC2C1CCC1(C)C(O)CCC(=C)C21 (stereo not given)	-0.307%
CNS(=O)(=O)c1ccccc1Nc1nc(Nc2ccc(N3CCN(C)CC3)cc2OC)ncc1Br	-12.5%
CC(C)=CCC/C(C)=C/COCC1OC(n2ccc(=O)[nH]c2=O)C(O)C1O (stereo not given)	3.97% [at 57.7 µM]
O=C1C[C@]23C=CCN4CCC5c6cc7c(cc6N1[C@@]5(CC2)C43)OCO7 (stereo not given in full)	-4.67% [at 57.7 µM]
CC(C)(C)c1ccc(NC(=O)N2CCN(c3ncccc3Cl)CC2)cc1	3.66%
NC(=O)c1cnc(N[C@@H]2CCCC[C@H]2N)nc1Nc1cccc(-n2nccn2)c1	2.24%
CCN1CCN(Cc2ccc(NC(=O)c3ccc(C)c(Oc4ccnc5[nH]ccc45)c3)cc2C(F)(F)F)CC1	-8.4% [at 57.7 µM]
C=C[C@@]1(C)CCC2C(=CCC3[C@]2(C)CCC[C@@]3(C)C(=O)O)C1 (stereo not given in full)	-0.804%
Cc1noc(-c2ccc(-c3ccc(CC(=O)O)cc3)cc2)c1NC(=O)O[C@H](C)c1ccccc1Cl	-7.63%

Structure (SMILES)	activity change, negative = inhibition
COC1C(O)C(OC2CCC3(C)C(CCC45CCC6C7(COC(=O)C7)OC4(O)C6(C)CCC35)C2)OC(C)C1OC1OC(CO)C(OC2OC(CO)C(O)C(O)C2O)C(O)C1O (stereo not given)	1.46% [at 30.2 µM]
CN(C)CCN(Cc1ccccc1)C(=O)c1cc(-c2ccc(F)cc2)n2nc(C(C)(C)C)cc2n1	-13%
CCNC1(C(N)=O)CN(c2nc(C)nc3c(-c4ccc(Cl)cc4)c(-c4ccccc4Cl)nn23)C1	3.18%
Cc1cc(-c2ncc(-c3cccnc3)cc2/C=C/c2ccccc2)cnc1-c1cccnc1	-0.212%
O=C([C@@H](Cc1cccc(C(F)(F)F)c1)NS(=O)(=O)c1cc(F)c2c(c1)CCNC2)N1CCCC1	4.36%
COc1c2c(nc3occc13)C(CC=C(C)C)(OC)C(O)CC2 (stereo not given)	2.18% [at 57.7 µM]
COc1c2c(c(C)c3c1C(=O)OC3)O[C@@]1(C)C[C@@H](OC(C)=O)[C@]34O[C@](OC)(CC[C@]3(C)[C@H]1C2)OC4(C)C	4.59% [at 57.7 µM]
CC[C@H](C)/C=C(C)/C=C/C1=CC2=C(Cl)C(=O)[C@](C)(O)[C@H](OC(C)=O)[C@H]2CO1	17.6% [at 57.7 µM]
CC(C)C[C@@H](C(=O)N[C@@H](Cc1ccc(OCc2ccccc2)cc1)C(=O)NC(C)(C)C)N(C)Cc1ccc(C(C)(C)C)cc1	-3.12%
Cc1ccc(C)c(NC(=O)[C@@H]2CCCN2S(=O)(=O)c2cccc3cccnc23)c1	2.51%
O=C(NO)c1cnc(N2CCN(S(=O)(=O)c3ccc4ccccc4c3)CC2)nc1	-7.41% [at 57.7 µM]
COc1ccc(NC(=O)c2ccc(C(=N)N(C)C)cc2)c(C(=O)Nc2ccc(Cl)cn2)c1	5.86%
C=CCCN1CCC2(CC1)CN(C(=O)c1c(F)cccc1F)c1ccc(Cl)cc12	2.55%
O=C(NCCN1CCN(c2cccc3c2OCCO3)CC1)c1ccc(F)cc1	0.618%
COc1cc(CCC2=NN=C(NC(=O)c3ccc(N4C[C@@H](C)N[C@@H](C)C4)cc3)C2)cc(OC)c1	-8%
Cc1cc(-c2cnc(N)c3c(-c4ccc5scnc5c4)csc23)n(C)n1	2.28%
CCCc1ccc(OCC(=O)N(Cc2nc(-c3cccnc3)no2)C(C)C)cc1	0.0245%
C=C1CCC2C(C)(C)CCCC2(C)C1CC/C(C)=C\CO (stereo not given)	0.875%
COc1ccc(C2(CNC(=O)c3ccc(NC(=O)c4ccco4)cc3)CCOCC2)cc1	0.952%
C=C1CCN([C@H](C)[C@](O)(Cn2cncn2)c2ccc(F)cc2F)CC1	2.87%
